High-throughput results: PubChem, National Center for Advancing Translational Sciences (NCATS)
An excerpt weighted towards active compounds, which were near 3.3% of everything screened.
FBPA Giardia inh – inhibitors of Giardia lamblia fructose-1,6-bisphosphate aldolase; A8B2U2; purified Giardia FBPA; Potency, µM (top dose mostly 59.6 µM), for the others: top-dose activity, negative = inhibition, most hits filed as inhibitors; 290,000 compounds, 0.71% hits; AID 2451; further: nearly all actives have a fitted effect of over 55% in size
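Giardia FBPA (40 nM reagent) was preincubated 10 min at RT with compound (up to 57.5 uM final), then substrate plus GAPDH/TPI/NAD/arsenate coupling system with diaphorase/resazurin was added; resorufin fluorescence (525/598 nm) was read after 20 min.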
LmPK inh – inhibitors of Leishmania mexicana pyruvate kinase. purified LmPK, Kinase-Glo ATP luminescence, 1 h. AID 1721. 290,000 compounds, 0.37% hits. Q27686. Potency, µM (top dose mostly 57.5 µM), inactives show at the top dose activity change, negative = inhibition, most hits filed as inhibitors
Target sequence (Q27686 whole entry, looked up): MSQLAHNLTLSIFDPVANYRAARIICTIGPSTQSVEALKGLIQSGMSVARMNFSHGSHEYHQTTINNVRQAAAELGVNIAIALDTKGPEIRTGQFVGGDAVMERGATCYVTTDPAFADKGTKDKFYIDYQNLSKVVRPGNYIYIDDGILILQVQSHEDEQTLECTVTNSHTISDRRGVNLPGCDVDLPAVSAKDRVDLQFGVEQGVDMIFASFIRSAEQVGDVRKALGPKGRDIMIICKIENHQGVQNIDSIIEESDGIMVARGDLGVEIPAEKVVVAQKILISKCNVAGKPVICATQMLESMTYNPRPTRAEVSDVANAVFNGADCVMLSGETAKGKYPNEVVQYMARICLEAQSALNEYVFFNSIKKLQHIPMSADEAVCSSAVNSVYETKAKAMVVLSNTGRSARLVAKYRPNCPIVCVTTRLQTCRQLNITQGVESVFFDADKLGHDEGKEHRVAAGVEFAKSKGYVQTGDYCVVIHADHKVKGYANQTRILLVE
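qHTS format; LmPK 0.1 nM; substrates PEP 0.5 mM and ADP 0.1 mM. One-hour room-temperature incubation, then coupled luciferase luminescence; 0.5 nM enzyme wells mark activation.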
TbPYK inhibitor – blocks Trypanosoma brucei pyruvate kinase; Potency, µM (series often up to 76.8 µM), without a hit: top-dose activity, negative = inhibition, most hits filed as inhibitors; 410,000 compounds, 0.12% hits; TbPYK enzyme, Kinase-Glo Plus ATP luminescence, 45 min; further: nearly all actives have a fitted effect of over 50% in size
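Screened from lowest to highest concentration, compounds were pinned into TbPYK/substrate mixtures, and ADP (130 uM final) was added. Plates sat at room temperature for 45 min prior to Kinase-Glo Plus detection by luminescence.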
Sm TGR block – inhibitors of Schistosoma mansoni thioredoxin glutathione reductase. Q962Y6. purified TGR, DTNB reduction, TNB absorbance 405 nm. Potency, µM (titrated, usually from 114 µM), without a hit: at the highest dose activity change, negative = inhibition, most hits filed as inhibitors. 360,000 compounds, 3% hits. AID 485364; further: nearly all actives have a fitted effect of over 60% in size
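First, TGR (20 nM dispensed) and NADPH were mixed with compound. Second, a 15 min room-temperature incubation followed. Third, further NADPH and then DTNB were added to start the reaction. Finally, TNB absorbance was monitored kinetically.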
RE007 growth inh – less growth of the S. pombe RE007 Vpr strain | S. pombe RE007 Vpr strain, BacTiter-Glo ATP luminescence, 24 h | Potency, µM (series often up to 92.2 µM), for inactives: at the highest dose activity change, negative = less growth, most hits filed as inhibitors | 360,000 compounds, 0.21% hits | AID 651644; active means well fitted falling curve with a large enough effect; inconclusive means small, poorly fitted or top-dose-only effect; inactive means no such curve, though single readings can be large or run the other way; further: nearly all actives have a fitted effect of over 50% in size
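Fission yeast RE007 carrying one integrated HIV-1 vpr copy, seeded at OD 0.01 in PMG+AL medium with 23 nL pinned compound. Grown 24 h at 30 degrees; viability read by BacTiter-Glo luminescence after 5 min.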
Starred values were filed as active, the others as inactive; ? = inconclusive; . = no result shown; [ ] = remark or other dose. Unless noted, the call rests on the fitted dose curve; in most records, active means well fitted curve in the direction sought with a large enough effect; inconclusive means small, poorly fitted or top-dose-only effect, or another doubt; inactive means no such curve, though single readings can be large; an effect the other way counts as inactive or inconclusive. On the % scale 0 is the no-effect control and ±100 the full control effect; potency means the concentration at half of the fitted maximal effect.

SMILES | FBPA Giardia inh | LmPK inh | TbPYK inhibitor | Sm TGR block | RE007 growth inh
Cc1cc2c(n1-c1ccc(C(=O)O)cc1)CCCCC2 | ? | 7% | . | 25µM* | .
CC1(C)CC(=O)C(C=NCCN2CCN(C(=O)Cc3ccc(Cl)cc3)CC2)=C(O)C1 | -2% | -3% | -5% | ? | 13%
O=C(O)Cc1ccc2ccc3ccccc3c2c1 | . | . | 0% | . | -9%
COC(=O)C1=C(C)N(CCc2ccccc2)C(=O)/C1=C\c1ccco1 | -2% | 0% | 0% | 45µM* | -14%
O=C(NCc1ccccc1F)C1CCCN(S(=O)(=O)c2ccc(-n3cnnn3)cc2)C1 (stereo unspecified) | 9% | 2% | -5% | -8% | -7%
COc1ccc(-c2ccc(/C=N/N3C(=O)C4C5C=CC(C6CC56)C4C3=O)o2)c([N+](=O)[O-])c1 (stereo unspecified) | -5% | 5% | -8% | -14% | 3%
COc1ccc(CNC(=O)/C=C/c2ccco2)cc1OC | -7% | -2% | -12% | 3.2µM* | 2%
COc1ccc(C(C)=O)cc1COC(=O)c1ccc2ccccc2n1 | -9% | 3% | -4% | 25µM* | -9%
O=C(NNC(=O)c1ccc(Br)s1)NC1CCCCC1 | -2% | -2% | 4% | 1% | 5%
Cc1ccc(NC2=NC(c3ccccc3)n3c(nc(C)cc3=O)N2)c(C)c1 (stereo unspecified) | -5% | -2% | -1% | 25µM* | 4%
CC1(C)Cc2c(sc3c2C(=O)NC(c2cccnc2)N3)CO1 (stereo unspecified) | -26% | 2% | -12% | -33% | 11%
COc1ccc2nc(SCC(=O)c3c(N)n(C4CC4)c(=O)[nH]c3=O)[nH]c2c1 | . | . | 6% | 0% | -11%
COc1ccc(OCC(=O)OC2CCN(C)CC2)cc1 | 0% | 8% | 6% | -31% | 3%
COc1ccc(/C=C/c2cc(C(=O)O)c3ccccc3n2)cc1 | -25% | 11µM* | -10% | -2% | ?
COCCNC(=O)C(Cc1c[nH]c2ccccc12)NC(=O)OCc1ccccc1 (stereo unspecified) | -9% | -1% | -2% | 7% | -3%
Cc1ccc(C)c(C(=O)COc2ccc(C)nc2[N+](=O)[O-])c1 | -17% | 2% | -14% | 11µM* | -1%
CC(C)Cn1c(-c2ccccc2F)n[nH]c1=S | -8% | -7% | ? | 8% | 6%
S=C(Nc1ccc(Cl)cc1)N(CCCN1CCOCC1)Cc1ccco1 | 3% | 0% | 5% | -4% | -2%
Cc1cc(C)c(C)c(S(=O)(=O)ON2C(=O)c3ccccc3C2=O)c1C | . | -25% | ? | 1.4µM* | ?
O=C(Nc1ccc(C(=O)N2CCCC2)cc1)c1ccccc1F | 0% | 14µM* | ? | -7% | -26%
O=C(NC1CCCC1)C1CCN(S(=O)(=O)c2cccc3cccnc23)CC1 | 5% | -1% | 0% | -35% | 4%
CCOC(=O)c1ccc(N2N=C(C)/C(=C/C=C/c3ccco3)C2=O)cc1 | 0% | 0% | 1% | ? | -9%
COc1ccc(C2(CNC(C)=O)CCCC2)cc1OC | 1% | 6% | -9% | 49% | 1%
Cc1ccccc1NC(=S)c1ccc2ccccc2n1 | -15% | 1% | -9% | 50µM* | -5%
Cc1c(N=NC2=C(O)CCCC2=O)c(=O)n(-c2ccccc2)n1C | ? | 1% | -28% | 18µM* | 4%
SMILES | FBPA Giardia inh | LmPK inh | TbPYK inhibitor | Sm TGR block | RE007 growth inh
COc1ccc(-c2nnc(SCC(=O)NCc3ccco3)n2C)cc1 | 3% | 5% | -7% | 45µM* | 8%
O=c1ccc(-c2ccc(S(=O)(=O)Nc3ccccc3Cl)o2)n[nH]1 | -4% | -2% | -3% | 40µM* | 0%
S=c1[nH]ncn1/N=C/c1cccc(Oc2ccccc2)c1 | 23% | 10µM* | ? | -5% | -26%
O=C1/C(=C/c2cccnc2)CC/C1=C\c1cccnc1 | 1% | 1%[11.5 µM] | -3% | -27% | -14%
CCOc1ccc(N2CC(C(=O)N3CC(C)OC(C)C3)CC2=O)cc1 (stereo unspecified) | -8% | 6% | -4% | 54% | 0%
O=C(NCc1ccco1)/C(=C\c1ccco1)NC(=O)c1ccco1 | ? | 8% | -2% | 8.9µM* | -13%
N#CC1=C(N)C2=CCCC[C@H]2[C@H](c2ccccc2)C1(C#N)C#N | -26% | 1% | -12% | 45µM* | -7%
Cc1cc(Nc2c(C)n(C)n(-c3ccccc3)c2=O)n2c(nc3ccccc32)c1C#N | ? | 1% | 2% | 22µM* | -4%
CN1CCCC(OC(=O)CCCCC(=O)OC2CCCN(C)C2)C1 (stereo unspecified) | -11% | 0% | 3% | 2% | -12%
O=C1S/C(=C\c2ccc(N3CCOCC3)o2)C(=O)N1c1ccccc1 | ? | 3% | 28µM* | ? | -7%
CCOC(=O)c1ccc(NC(=S)N2CCN(CCN=CC3=C(O)CC(C)(C)CC3=O)CC2)cc1 | -8% | 4% | -2% | 1.1µM* | 37%
Cc1cccc2c(N=Nc3ccc(S(=O)(=O)Nc4cccc(Cl)c4)cc3[N+](=O)[O-])c(O)[nH]c12 | 3% | 2% | -5% | . | -4%
CCCCCCCCOC(=O)c1ccc(N)cc1 | 1% | 7% | -2% | -2% | 28µM*
CC(C)/C=C1\CC/C(=C\c2cccnc2)C1=O | -11% | 1% | -4% | 25µM* | -11%
Cc1nn(Cc2ccc(Cl)cc2Cl)c(C)c1NC(=O)c1nn(C)cc1Cl | 7% | 2% | -1% | 49% | -9%
CCOc1ccc(OCC(O)CN2CCN(S(=O)(=O)c3cccc(C(F)(F)F)c3)CC2)cc1 (stereo unspecified) | ? | -2% | 8% | 6% | 18%
COCCNC(=O)Cn1cnc2c(cnn2-c2ccc(C)cc2)c1=O | 16% | -7% | -13% | 89µM* | 4%
C=CCc1ccc(OC(=O)NC2CCCCC2)c(OC)c1 | 4% | 6% | -2% | 22µM* | 19%
O=C(Nc1cccnc1)c1ccc(-c2cc(Cl)ccc2Cl)o1 | 0% | 2% | 5% | . | -17%
Cc1cccc(-n2c(CNC(=O)c3ccc(S(=O)(=O)N4CCCC4)cc3)n[nH]c2=S)c1 | -3% | -10% | 14µM* | -12% | 2%
COc1ccc([N+](=O)[O-])cc1N(CC(O)CN1CCCCC1)S(=O)(=O)c1ccc(C)cc1 (stereo unspecified) | 3% | -4% | 3% | 35µM* | -23%
CCc1ccc(NC(=O)COC(=O)/C=C/c2ccco2)cc1 | . | . | -8% | . | -14%
CCOC(=O)C1CCCN(C2CC(=O)N(c3ccc(N4C(=O)CC(N5CCCC(C(=O)OCC)C5)C4=O)cc3)C2=O)C1 (stereo unspecified) | 0% | 0% | 0% | 20µM* | 1%
O=C(c1ccc(CS(=O)(=O)c2ccccc2)o1)N1CCOCC1 | 3% | 10% | 8% | 40µM* | 18%
COC(=O)C1=C(C)N(c2cccc(OC)c2)C(=O)/C1=C\c1ccco1 | 3% | -2% | 11% | 35µM* | -1%
CC(=O)Nc1cccc(Oc2nc(NC(C)C)nc3cc(-c4ccccc4)sc23)c1 | . | . | -10% | . | 1%
